Bioassay records (PubChem BioAssay)
Rows were chosen to be rich in hits. Some 12% of all compounds tested hit in one or more screens of this group.
PLK1 PBD inh = qHTS for Inhibitors of PLK1-PDB (polo-like kinase 1 - polo-box domain): Primary Screen. Potency, µM, for inactives: max response, negative = inhibition, most hits filed as inhibitors. Serine/threonine-protein kinase PLK1 (Homo sapiens), P53350. Plk1 PBD binding of FITC phosphopeptide, fluorescence polarization. hit rate 2.8% among 360,000; further: series mostly up to about 57 µM; nearly all actives have a fitted effect of over 65% in size
ALDH1A1 inh = qHTS Assay for Inhibitors of Aldehyde Dehydrogenase 1 (ALDH1A1). Aldehyde dehydrogenase 1A1 (Homo sapiens), P00352. Purified ALDH1A1, NADH fluorescence, propionaldehyde substrate. Potency, µM (top dose mostly 75.3 µM), for inactives: at the highest dose activity, negative = inhibition, hits mostly inhibitors. hit rate 7.3% among 220,000; active means well fitted inhibition curve with a large enough effect, not every such curve was filed as active; inconclusive means small, poorly fitted or top-dose-only effect, or another doubt; inactive means no such curve, though single readings can be large or run the other way;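 further: plate controls were no enzyme wells and a reference inhibitor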
Sfp inh = qHTS Assay for Inhibitors of Bacillus subtilis Sfp phosphopantetheinyl transferase (PPTase). AID 1490, 2009. Biochemical Sfp PPTase activity, qHTS. Potency, µM, for inactives: largest response in the series, negative = inhibition, actives largely listed as inhibitors. 4'-phosphopantetheinyl transferase ffp (Bacillus subtilis), Q9F4F7. hit rate 3.5% among 310,000;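 further: the enzyme is Sfp with the accession as filed and its product quenches rhodamine fluorescence; 0% = enzyme reaction without inhibitor and -100% = no enzyme wells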
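Compounds were incubated with enzyme (final 15 nM) for 15 min at room temperature before substrate addition started the reaction. Fluorescence at 525 nm excitation, 598 nm emission was recorded immediately and after 30 minutes.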
RORg inh = qHTS for inhibitors of ROR gamma transcriptional activity; hit rate 5.4% among 310,000; AID 2551, 2010; Drosophila S2 Gal4-RORgamma UAS-luciferase reporter, 20 h; Nuclear receptor ROR-gamma (Mus musculus), P51450; Potency, µM (series often up to 53.6 µM), for inactives: top-dose activity change, negative = inhibition, hits mostly inhibitors; further: nearly all actives have a fitted effect of over 60% in size
Target sequence (P51450 whole entry, looked up, the tested form may be a part): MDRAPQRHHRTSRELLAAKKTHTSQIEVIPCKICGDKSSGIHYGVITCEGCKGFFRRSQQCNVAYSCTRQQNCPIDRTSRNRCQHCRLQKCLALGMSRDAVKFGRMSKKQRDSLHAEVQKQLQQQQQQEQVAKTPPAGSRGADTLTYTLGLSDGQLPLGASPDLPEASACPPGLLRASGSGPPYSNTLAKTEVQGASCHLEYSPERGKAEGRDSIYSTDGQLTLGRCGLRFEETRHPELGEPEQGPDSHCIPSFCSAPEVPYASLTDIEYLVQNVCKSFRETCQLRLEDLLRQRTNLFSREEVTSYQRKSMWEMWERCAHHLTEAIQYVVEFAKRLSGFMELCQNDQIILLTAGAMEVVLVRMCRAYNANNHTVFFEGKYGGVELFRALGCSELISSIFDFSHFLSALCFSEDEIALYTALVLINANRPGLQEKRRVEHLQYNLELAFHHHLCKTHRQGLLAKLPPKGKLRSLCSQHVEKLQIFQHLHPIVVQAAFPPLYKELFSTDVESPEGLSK
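Stable Schneider cell line, Gal4 DNA-binding domain fused to ROR gamma, UAS-luciferase. Cmpd 1 hr RT → CuSO4 700 uM final → 20 hr RT → luciferase reagent 10 min → luminescence.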
VP16 counter = VP16 counterscreen qHTS for inhibitors of ROR gamma transcriptional activity; Drosophila S2 Gal4-VP16 UAS-luciferase, luminescence, 20 h; Potency, µM (top dose mostly 53.6 µM), without a hit: top-dose activity, negative = inhibition, usual class: inhibitors; hit rate 3.5% among 310,000; AID 2546, 2010;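 further: Gal4-VP16 expression switched on by copper sulfate through the metallothionein promoter; nearly all actives have a fitted effect of over 50% in size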
Active calls of the source: *; ? = inconclusive; · = no result given; [ ] = another dose, or the depositor's remark. Unless noted, the call rests on the fitted dose curve; in most records, active means well fitted curve in the direction sought with a large enough effect; inconclusive means small, poorly fitted or top-dose-only effect, or another doubt; inactive means no such curve, though single readings can be large; an effect the other way counts as inactive or inconclusive. Unless noted, on the % scale 0 is the no-effect control and ±100 the full control effect; potency means the concentration at half of the fitted maximal effect.

SMILES	PLK1 PBD inh	ALDH1A1 inh	Sfp inh	RORg inh	VP16 counter
CCCCN(C=O)c1c(CC)nc2c(OCc3ccc(C(F)(F)F)cc3)cccn12	-5%	·	·	·	·
COc1ccc(N2C(=S)N=C(Nc3cccc(C)c3)C23CCCCC3)cc1	-10%	17%	17%	2.2µM*	6.3µM*
O[C@H]1C[C@H](c2ccc(Cl)cc2)N(Cc2cccs2)C[C@@H]1n1cc(-c2ccc(F)cc2)nn1	-3%	·	·	·	·
CC(C)C1COC(c2cccc3ccccc23)=N1 (stereo not drawn)	-1%	-14%	-29%	20µM*	?
CCOc1cc(/C=N/Nc2nncc(-c3ccccc3)n2)ccc1O	15µM*	?	12%	-7%	5%
CCOc1cc(/C=C2/SC(=S)N(CC(=O)O)C2=O)ccc1OC(=O)c1cccs1	?	·	4.5µM*	18%	-4%
Cc1ccc(S(=O)(=O)NCCSc2nnnn2-c2cc(C)ccc2C)cc1	-2%	0.89µM*	6%	?	16%
CCN(c1ccccc1)c1cc(C)nc2nc(C)nn12	-4%	4%	14%	-13%	-8%
CC(C)C1C(=O)NC(=S)N1S(=O)(=O)c1ccc(C(C)(C)C)cc1 (stereo not drawn)	24µM*	11µM*	4%	-21%	7%
COc1cc(/C=C/C2=NNC(=O)CC2)cc(OC)c1OC	6%	·	8%	-27%	9%
C[C@@H](NC(=O)[C@@H]1CCCN1C(=O)[C@@H]1CCCN1C(=O)c1cccs1)c1ccccc1	-8%	·	·	·	·
CC(C)c1ccc(NC(=S)Nc2ccc(OC(F)(F)F)cc2)cc1	-8%	?	6%	8.9µM*	11µM*
O=C(Nc1nnc(-c2ccco2)s1)c1ccccc1	-8%	25µM*	45µM*	?	-13%
COc1ccccc1CNc1ncnc2ccc(-c3cccc(C#N)c3)cc12	·	?	8%	?	0%
O=C(O)c1ccc(-c2sc(Nc3ccccc3)n[n+]2-c2ccccc2)cc1	-5%	·	50µM*	-3%	-3%
O=C(NC(=S)N1CCCCCC1)c1ccc(Cl)cc1Cl	-7%	3%	20%	0.35µM*	1µM*
Cc1ccc(CNC(=O)CCS(=O)(=O)c2cc3c(cc2Cl)NC(=O)CO3)cc1	27µM*	·	9%	-10%	-4%
CCNC(=S)NS(=O)(=O)c1ccccc1	?	-13%	79µM*	?	-3%
COc1ccc(CCN2C(=O)COc3ccccc3C2C(=O)NC(C)(C)C)cc1OC (stereo not drawn)	-5%	·	·	·	·
CC(C)NC(=O)C(=O)NNC(=O)CCc1ccccc1	-2%	2%	-6%	-4%	11%
NC(=O)CSc1nnc(Cc2csc(Nc3ccccc3)n2)n1Cc1ccccc1	-5%	-11%	20µM*	-41%	-20%
COc1cc2c(cc1OC)C1N(CC2)C(=O)CCC12C(=O)CCCC2=O (stereo not drawn)	·	4%	?	-29%	-7%
N/C(=N\c1nc2ccccc2o1)NC(=O)c1ccc(Cl)cc1	-5%	-1%	7%	10µM*	?
COC(=O)C1=CN(c2ccc(F)cc2)C(N)=C(C#N)C1c1ccc(-c2ccccc2)cc1 (stereo not drawn)	-5%	·	·	·	·
CCC(=O)/C=C1/Sc2ccc(OC)cc2N1CCO	13µM*	-5%	-2%	3%	-1%
SMILES	PLK1 PBD inh	ALDH1A1 inh	Sfp inh	RORg inh	VP16 counter
COc1cccc(COc2cc3ccccc3nc2C)c1	-7%	-5%	?	-27%	5µM*
O=C(O)c1ccccc1C(=O)c1cccs1	-9%	5%	10%	-6%	4%
CCCc1c(C(=O)N/N=C/c2cccc(OCc3ccc(F)cc3)c2)nnn1-c1nonc1N	5%	·	11%	-17%	4%
CC(=O)Nc1cc(-c2ccccc2)cn2c(-c3ccc(F)cc3)cnc12	-10%	·	·	·	·
OCc1ccc(O)c2ncccc12	-2%	-4%	-1%	13µM*	18µM*
COc1ccc(NC(=O)C(c2ccccn2)N(C(C)=O)c2ccc(C)cc2)cc1 (stereo not drawn)	-5%	6%	-4%	1%	-11%
COC(=O)CCN1CCC2CC1c1cc(Cl)ccc12 (stereo not drawn)	-6%	·	·	·	·
O=C(NC(=S)Nc1ccccc1C(=O)O)c1cncc(Br)c1	9.5µM*	·	10µM*	-2%[1.91 µM]	0%
OC(c1ccc(F)cc1)c1ncc(-c2ccc3ccccc3c2)[nH]1 (stereo not drawn)	-10%	·	·	·	·
c1coc(CSc2ncnc3c2oc2ccccc23)c1	-11%	·	56µM*	11%	?
O=C(Nc1ccccc1)/C(=C/c1ccc2c(c1)OCO2)NC(=O)c1ccco1	-12%	6%	?	-2%	-1%
CCOC(=O)[C@]12CCCC=C1N(Cc1ccco1)C(=O)[C@H](CC(=O)NCCC(C)C)C2	-6%	·	·	·	·
CCSc1nc2sc3c(c2c(=O)[nH]1)CCc1ccccc1-3	-17%	-7%	-10%	?	-24%
COc1ccc2c3c(c(=O)oc2c1)C1O[C@](c2ccsc2)(Cc2cc(C#N)ccc21)O3	·	·	-10%	10%[10 µM]	-25%[10 µM]
CCCc1cc(=O)[nH]c(SCC(=O)N(C)CC(=O)Nc2ccccc2CC)n1	27µM*	1%	0%	2%	12%
COc1ccc(Cc2nnc(NC(=O)Nc3ccc(F)cc3)s2)cc1OC	19µM*	·	-2%	21%	-1%
CCCCn1nnnc1C1(C)CCC(=O)N1CCCN1CCOCC1 (stereo not drawn)	-1%	·	·	·	·
COc1ccc(CNC(=O)c2ccc(S(=O)(=O)N3CCCC3)cc2)cc1OC	-13%	10µM*	5%	55%	0%
COC(=O)C(NC(=O)COc1ccccc1)(Nc1nc2c(s1)CCCC2)C(F)(F)F (stereo not drawn)	-21%	-3%	4%	?	20µM*
CC(=O)C1(C)CC2=C(CCCC2(C)C)CC1C (stereo not drawn)	·	?	·	29%	8%
O=C(CSc1ncc(-c2ccccc2)n1C1CCCC1)N1CCc2ccccc21	-24%	3.5µM*	3%	?	-10%
NC(=O)c1ccccc1NC(=O)c1ccccc1Cl	-8%	·	18%	9%	15%
CCc1ccc(/C=N/n2c(COc3ccccc3)n[nH]c2=S)cc1	?	·	-30%	0.89µM*	?
CC(C)c1cc(Cn2c3ccccc3c(=O)n2C(C)Cn2cc(CCc3ccccc3)nn2)on1 (stereo not drawn)	-2%	·	·	·	·
COc1ccc(N)c2c1C(=O)c1ccccc1C2=O	-1%	?	-6%	-28%	-23%
